Screening results as filed in PubChem BioAssay.
hcDAF12 agonist: activates DAF-12 receptor from parasite H. contortus | HEK293 hcDAF-12 lit1-tk-luc reporter, luminescence; 0% DMSO, 100% Δ7-dafachronic acid | activation, % at 6.8 µM | 370,000 compounds, 1.4% hits | AID 652067;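 active means activation above the mean of all tested compounds plus 3 SD, cut at about 5.5% in these data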;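 further: 100% = response to 3 µM Δ7-dafachronic acid high control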
DAX1 inh-1: inhibits human nuclear receptor DAX1 | HEK293 Gal4-DAX1 luciferase reporter, luminescence | inhibition, % at 6.75 µM | 340,000 compounds, 0.99% hits | AID 504766;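 active means inhibition above the mean over all tested compounds plus 3 SD, cut at about 4.2% in these data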;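 further: 0% = DAX1-transfected cells with DMSO and 100% = empty-vector control cells with DMSO; inhibition shows as a rise in luminescence from relieved DAX1 repression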
Target sequence (P51843 207-470 limits assumed): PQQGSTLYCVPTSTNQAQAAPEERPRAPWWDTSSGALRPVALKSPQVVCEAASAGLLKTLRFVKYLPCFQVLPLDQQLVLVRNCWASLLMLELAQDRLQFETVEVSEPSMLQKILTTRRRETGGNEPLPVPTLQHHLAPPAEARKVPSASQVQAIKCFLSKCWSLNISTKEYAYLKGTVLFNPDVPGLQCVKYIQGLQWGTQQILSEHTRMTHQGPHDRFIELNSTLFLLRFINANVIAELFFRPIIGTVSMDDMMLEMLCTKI
hgDAF12 agonist: hgDAF-12 agonism, primary luciferase screen. HEK293 GAL4-hgDAF12 UAS-luciferase reporter, agonist luminescence; normalized to butyrate control. activation, % at 6.8 µM. 370,000 compounds, 1.8% hits;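 active means activation above a cutoff set at the mean of all screened compounds plus 3 SD, cut at about 10% in these data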;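 further: 0% = DMSO wells and 100% = sodium butyrate wells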
DAX1 inh-2: inhibitors of DAX1 repression of SF-1 activated StAR promoter; HEK293T StAR-luciferase reporter, SF-1/DAX-1 repression relief; 370,000 compounds, 1.1% hits; AID 652010; inhibition, % at 6.8 µM;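 active means inhibition above the mean over all tested compounds plus 3 SD, cut at about 3.6% in these data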;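 further: 0% = DAX-1 cells with DMSO and 100% = cells lacking DAX-1 with DMSO; higher inhibition means more luminescence from relief of DAX-1 repression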
Wee1 degr inh: human Wee1 degradation inhibition, primary screen | AID 1321 | P30291 | HeLa Luc-Wee1K328M stability, luciferase luminescence; 100% = proteasome inhibitor MG132 effect | 220,000 compounds, 1.2% hits | reporter increase, % at 5 µM;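 active means activation above the mean of all tested compounds plus 3 SD, set per screening run, cut at about 8.8% in these data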;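 further: cells exposed to compound for 20 h before luminescence read; 0% = DMSO alone and 100% = MG132 at 30 µM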
ssDAF-12 act: activators of S. stercoralis DAF-12 nuclear receptor; 370,000 compounds, 1% hits; activation, % at 6.8 µM; HEK293 ssDAF-12/GRIP1 lit1-tk-luc reporter, luminescence; % of 3 µM dafachronic acid response; AID 652126;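 active means activation above the mean over all tested compounds plus 3 SD, cut at about 0.9% in these data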;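 further: 0% = DMSO-only wells and 100% = 3 µM delta7-dafachronic acid wells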
Numbers without * were called inactive. The list is not random: actives were taken first. Their share in the collection is about 4.6%.

CNS(=O)(=O)c1cccc(C(=O)OCC(=O)Nc2ccc(OC)cc2[N+](=O)[O-])c1 was read as hcDAF12 agonist -1.1, DAX1 inh-1 4.3*, hgDAF12 agonist -1.2, DAX1 inh-2 -0.8, Wee1 degr inh 3.8 and ssDAF-12 act -1.8.
Screening CS(=O)(=O)N1CCCCC1c1cc(C(=O)Nc2cccc(C#N)c2)no1 (centres undefined) returned hcDAF12 agonist -2.2, hgDAF12 agonist 4.0, DAX1 inh-2 2.0 and ssDAF-12 act -0.7.
CC1CCCC(NC(=O)CSc2ncccc2C(=O)O)C1C (centres undefined) was read as hcDAF12 agonist 1.8, DAX1 inh-1 0.8, hgDAF12 agonist -1.8, DAX1 inh-2 -0.1, Wee1 degr inh -3.7 and ssDAF-12 act 1.2*.
Screening O=C(Cc1cccs1)Nc1nc2c(s1)CCCC2 returned hcDAF12 agonist -0.7, DAX1 inh-1 -1.0, hgDAF12 agonist -3.9, DAX1 inh-2 0.9, Wee1 degr inh 1.9 and ssDAF-12 act -1.8.
Screening O=C(O)c1ccc(N=Nc2c(O)[nH]c3ccc(Br)cc23)cc1 returned hcDAF12 agonist 5.4, DAX1 inh-1 3.4, hgDAF12 agonist 11.1*, DAX1 inh-2 1.3 and ssDAF-12 act 0.4.
`CC(C)CN1CCN(Cc2cn(C)c3ccccc23)CC1CCO` (centres undefined) gave hcDAF12 agonist 1.3, DAX1 inh-1 2.0, hgDAF12 agonist -0.5, DAX1 inh-2 -0.4 and ssDAF-12 act -1.0.
For CCOC(=O)Nc1cccc2ccccc12 the results were hcDAF12 agonist -1.8, DAX1 inh-1 -0.3, hgDAF12 agonist 0.3, DAX1 inh-2 0.1, Wee1 degr inh -0.6 and ssDAF-12 act -1.7.
`Cc1ccc(CNC(=O)CCCOc2cc(=O)n(C)c3ccccc23)o1` gave hcDAF12 agonist -0.6, DAX1 inh-1 6.4*, hgDAF12 agonist 0.4, DAX1 inh-2 -0.5, Wee1 degr inh 2.5 and ssDAF-12 act -0.8.
Screening COC(=O)[C@]12C[C@H](CC(=O)NCc3cccs3)C(=O)N(Cc3ccccc3)C1=C[C@H](COCc1ccccc1)O[C@@H]2C returned hcDAF12 agonist -2.2, hgDAF12 agonist 11.0*, DAX1 inh-2 -0.8 and ssDAF-12 act -1.4.
O=C(CCn1c(=O)oc2ccccc21)NCCN1CCc2ccccc2C1 was read as hcDAF12 agonist 4.0, DAX1 inh-1 -0.1, hgDAF12 agonist 1.0, DAX1 inh-2 0.1, Wee1 degr inh -1.7 and ssDAF-12 act -0.7.
Screening O=C(NC1CCCCCC1)c1ccc(=O)n(Cc2ccccc2)n1 returned hcDAF12 agonist -1.3, DAX1 inh-1 4.5*, hgDAF12 agonist -1.7, DAX1 inh-2 -0.4, Wee1 degr inh 7.0 and ssDAF-12 act -1.6.
For CC[C@H](C)[C@H](NC(=O)OCc1ccccc1)C(=O)OCC(=O)N1CCN(c2ccc(OC)cc2)CC1 the results were hcDAF12 agonist -3.0, DAX1 inh-1 0.2, hgDAF12 agonist -2.6, DAX1 inh-2 -3.0 and ssDAF-12 act -2.0.
For Cc1cc(=O)oc2cc(NC(=O)c3ccccc3Cl)ccc12 the results were hcDAF12 agonist 2.7, DAX1 inh-1 0.4, hgDAF12 agonist 13.2*, DAX1 inh-2 1.2 and ssDAF-12 act 0.5.
Cc1cccc(C2c3[nH]c4ccccc4c3CCN2Cc2ccc(C)s2)n1 (centres undefined) was read as hcDAF12 agonist 6.4*, DAX1 inh-1 0.4, hgDAF12 agonist 4.3, DAX1 inh-2 -0.1, Wee1 degr inh 7.2 and ssDAF-12 act 1.0*.
For O=C(NCC(=O)N1CCCCCCC1)c1ccc(Br)o1 the results were hcDAF12 agonist 0.6, DAX1 inh-1 6.0*, hgDAF12 agonist 1.7, DAX1 inh-2 0.8 and ssDAF-12 act -0.6.
For Cc1cc(C)cc(NC(=O)C(Sc2ncnc3ccccc23)c2ccccc2)c1 (centres undefined) the results were hcDAF12 agonist 6.4*, DAX1 inh-1 0.4, hgDAF12 agonist 2.1, DAX1 inh-2 -0.2, Wee1 degr inh 0.1 and ssDAF-12 act -0.4.
Screening CC(C)(C)OC(=O)NCCc1onc(-c2ccccc2F)c1C(=O)O returned hcDAF12 agonist -0.7, DAX1 inh-1 0.9, hgDAF12 agonist 1.3, DAX1 inh-2 0.1 and ssDAF-12 act -0.8.
For Cn1c(=O)cc(NCc2ccccc2)[nH]c1=O the results were hcDAF12 agonist -1.5, DAX1 inh-1 0.6, hgDAF12 agonist -0.5, DAX1 inh-2 -0.1, Wee1 degr inh 2.0 and ssDAF-12 act -0.9.
`COc1ccccc1N1CCN(C(=O)c2ccccc2N(C)S(=O)(=O)c2ccc(C)cc2)CC1` gave hcDAF12 agonist -0.6, DAX1 inh-1 -1.1, hgDAF12 agonist -4.8, DAX1 inh-2 -2.7 and ssDAF-12 act -1.7.
Screening Cc1cccc(C)c1-n1nnnc1C1(C)CN(S(C)(=O)=O)CC(=O)N1Cc1ccc(F)cc1 (centres undefined) returned hcDAF12 agonist -2.2, hgDAF12 agonist 0.2, DAX1 inh-2 -0.7 and ssDAF-12 act -0.9.
Screening O=C(CCCc1ccccc1)Nc1cccc(C(=O)O)c1 returned hcDAF12 agonist 3.7, DAX1 inh-1 -2.5, hgDAF12 agonist 11.7*, DAX1 inh-2 4.5*, Wee1 degr inh -3.0 and ssDAF-12 act -0.4.
Screening Cc1nc(SCC(=O)Nc2ccc(OCc3ccccc3)cc2)n[nH]1 returned hcDAF12 agonist -0.6, DAX1 inh-1 0.8, hgDAF12 agonist 1.8, DAX1 inh-2 0.6, Wee1 degr inh 1.6 and ssDAF-12 act -1.4.
Cc1cc(C)n2c(Nc3ccc4c(c3)OCCO4)c(-c3ccc(F)cc3)nc2n1 was read as hcDAF12 agonist 2.9, hgDAF12 agonist 6.3, DAX1 inh-2 4.3* and ssDAF-12 act -0.4.
`CC(C)(C)CC(=O)Nc1cccc(-c2cn3cccnc3n2)c1` gave hcDAF12 agonist 4.7, DAX1 inh-1 4.0, hgDAF12 agonist 10.5*, DAX1 inh-2 2.4, Wee1 degr inh -1.9 and ssDAF-12 act -0.8.
Screening CC(=O)c1c(C)[nH]c(C(=O)Nc2ccc3c(c2)OCCO3)c1C returned hcDAF12 agonist 3.1, DAX1 inh-1 0.6, hgDAF12 agonist 10.8*, DAX1 inh-2 2.8, Wee1 degr inh 2.9 and ssDAF-12 act 0.7.
Screening C[C@H](CO)N1C[C@H](C)[C@@H](CN(C)S(=O)(=O)c2ccc(F)cc2)Oc2ccc(NC(=O)c3ccncc3)cc2C1=O returned hcDAF12 agonist -1.4, DAX1 inh-1 0.4, hgDAF12 agonist -1.6, DAX1 inh-2 -0.2 and ssDAF-12 act -1.4.
Screening COC(=O)c1nnn(Cc2ccccc2)c1N returned hcDAF12 agonist -1.6, DAX1 inh-1 0.5, hgDAF12 agonist 3.5, DAX1 inh-2 0.4, Wee1 degr inh -0.9 and ssDAF-12 act -1.4.
`Cc1ccc(OCCN2CCC2(C)C(=O)NCc2ccc(C(F)(F)F)cc2)cc1` (centres undefined) gave hcDAF12 agonist -2.0, hgDAF12 agonist -0.5, DAX1 inh-2 -1.1 and ssDAF-12 act -1.1.
For COc1ccc([C@H]2CN(c3ccc(OC)cc3)C(=O)[C@@H]2CC(=O)Nc2ccc(Br)cc2)cc1 the results were hcDAF12 agonist 0.6, DAX1 inh-1 1.6, hgDAF12 agonist 6.5, DAX1 inh-2 0.8 and ssDAF-12 act -1.4.
